Measurements published in ChEMBL document CHEMBL3988442, “University of Dundee, Small-Polar-MMV Screening Library” (2021).

target: T1, Arginase-2, mitochondrial (Homo sapiens) (UniProt P78540); experiment: in vitro enzyme assay to detect the production of urea directly proportional to the activity of Arginase II; type: functional; design: scale not given: in the data most compounds retested in dose-response had high values; conditions: 30 µM
T1 sequence (whole entry): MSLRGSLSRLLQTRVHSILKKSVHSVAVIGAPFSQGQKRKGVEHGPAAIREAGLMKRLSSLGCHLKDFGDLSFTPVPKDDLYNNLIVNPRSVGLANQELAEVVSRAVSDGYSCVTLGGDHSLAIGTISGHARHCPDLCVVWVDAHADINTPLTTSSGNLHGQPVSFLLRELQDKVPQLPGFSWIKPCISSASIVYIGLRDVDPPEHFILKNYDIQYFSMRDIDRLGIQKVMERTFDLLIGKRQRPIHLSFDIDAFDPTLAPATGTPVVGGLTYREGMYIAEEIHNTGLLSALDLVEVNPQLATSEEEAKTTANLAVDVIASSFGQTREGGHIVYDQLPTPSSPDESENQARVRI

Row | SMILES | Percent Effect [%]
1 | CCC(C(=O)NCc1cccnc1)N(c1cccc(C)c1)S(C)(=O)=O (stereo not given) | -0.54
2 | CC1=Nc2c(c(=O)[nH]n2C2CCOCC2)C(c2cccc(O)c2)S1 (stereo not given) | 2.7
3 | CCn1c(NCc2ccc(OC)cc2)nc2c(C)nn(C)c2c1=O | -4.87
4 | O=C(Cn1ccc2c(Cl)cccc21)N1CCCC1 | 8.11
5 | CCC(C(=O)NCc1ccncc1)N(c1cccc(Cl)c1)S(C)(=O)=O (stereo not given) | -13.5
6 | CN(Cc1ccco1)[C@@H]1CN(Cc2ccc(F)cc2)[C@@H]2CCCO[C@H]12 | 2.7
7 | Cc1noc(C)c1CN1C[C@@H](N(C)Cc2ccco2)[C@H]2OCCC[C@H]21 | 7.03
8 | CN(C)c1ncccc1CN1CCOC(C(=O)Nc2ccccc2)C1 (stereo not given) | 1.62
9 | CC1=Nc2c(c(=O)[nH]n2C2CCCC2)C(c2ccc(C(=O)O)cc2)S1 (stereo not given) | 7.03
10 | COc1ccccc1Oc1ncccc1CNC(=O)[C@H](N)CC(C)(C)C | 10.3
11 | COc1ccc2c(c1)OCC(CNC(=O)c1cc[nH]c1C)C2 (stereo not given) | 8.11
12 | Cc1cc(C(=O)N2CCCC(c3nccn3Cc3cscn3)C2)on1 (stereo not given) | 9.19
13 | CCn1c(NCc2ccccn2)nc2c(C)nn(C)c2c1=O | -5.95
14 | CNC(=O)[C@H]1C[C@@H]2CN(C(=O)c3occc3C)C[C@@H]2N1S(C)(=O)=O | 2.7
15 | CN(C)C(=O)CN1CCC(c2cncc(-c3cccc(Cl)c3)n2)CC1 | -0.54
16 | Cc1nn(C)cc1C(=O)N1CCCC(c2nccn2Cc2cscn2)C1 (stereo not given) | -12.4
17 | CC(C)N(C)C(=O)c1coc(CN2CCN(c3ccccc3F)CC2)n1 | 7.03
18 | Cc1ccc(CNCc2nnc3n2CC(C(F)(F)F)CC3)o1 (stereo not given) | -7.03
19 | O=c1[nH]c2c(c(=O)n1C1CCCCC1)CCC2Nc1ccc(Cl)cc1 (stereo not given) | -2.7
20 | Cc1nn(CCO)c(C)c1CNC1CCCCc2ccccc21 (stereo not given) | 3.78

Row | SMILES | Percent Effect [%]
21 | CC1=Nc2c(c(=O)[nH]n2C2CCCCC2)C(c2ccc(C(=O)O)cc2)S1 (stereo not given) | 5.95
22 | NC(=O)CCCNC(=O)c1cc(Br)c2c(c1)OCCO2 | 3.78
23 | Cc1ccoc1CNCc1nnc2n1CC(C(F)(F)F)CC2 (stereo not given) | 3.78
24 | CC[C@@H](NC(C)=O)C(=O)NCc1cccnc1Oc1ccccc1OC | 4.87
25 | N#Cc1ccc(OCC(O)CN2CCN(c3nccs3)CC2)cc1 (stereo not given) | 5.95
26 | O=C(c1coc(CN2CCN(c3ccccc3F)CC2)n1)N1CCCC1 | 3.78
27 | CN(C)c1ccc(NC(=O)C2CN(Cc3ccccc3)CCO2)cn1 (stereo not given) | 10.3
28 | CC1=Nc2c(c(=O)[nH]n2C2CCCC2)C(c2cccnc2)S1 (stereo not given) | 7.03
29 | CS(=O)(=O)NCCC(=O)N1CCCC1c1noc(C2CC2)n1 (stereo not given) | 11.3
30 | COc1ccc2c(c1)OCC(CNC(=O)NC(C)(C)C)C2 (stereo not given) | 5.95
31 | Cc1ccc(C(C(=O)O)N2CCCN(Cc3ccccn3)CC2)c(F)c1 (stereo not given) | 8.11
32 | O=C(NCc1ccccn1)[C@]12COC[C@H]1CN(Cc1ccccc1F)C2 | 4.87
33 | OC(CN(Cc1ccccc1)Cc1ccon1)c1cccs1 (stereo not given) | 8.11
34 | CN(CC(=O)N1CCCC1c1noc(C2CC2)n1)S(C)(=O)=O (stereo not given) | 3.78
35 | CC(C)CNC(=O)c1cc(Br)c2c(c1)OCCO2 | 3.78
36 | CC(=O)NCCNC(=O)c1cc(Br)c2c(c1)OCCO2 | 4.87
37 | O=C(NCC1CC1)[C@@H]1CCO[C@@H]2CCN(CCc3ccccc3)C[C@H]21 | 1.62
38 | Cc1noc(CNC(=O)N2CCN(c3nc(C)c(C)s3)CC2)n1 | 5.95
39 | Cc1cc(C)cc(OCC(O)CN2CCN(c3nccs3)CC2)c1 (stereo not given) | 4.87
40 | FC(F)(F)C1CCc2nnc(CNCc3cccs3)n2C1 (stereo not given) | 2.7
